Anthrax LT inh – blocks cellular internalization of anthrax lethal toxin | 70,000 compounds, 0.67% hits | AID 912 | Cells, anthrax lethal toxin internalization, FRET ratio (460/530) | Potency, µM (doses to about 40 µM), hits mostly inhibitors; note: nearly all actives have a fitted effect of over 50% in size
AmpC det inh – AmpC beta-lactamase inhibition, detergent assay; purified AmpC, nitrocefin hydrolysis with detergent; 71,000 compounds, 0.09% hits; AID 584; Potency, µM (titrated, usually from 28.7 µM); active = well fitted curve in the direction sought with a large enough effect; inconclusive = small, poorly fitted or top-dose-only effect
Target sequence (P00811 whole entry, looked up): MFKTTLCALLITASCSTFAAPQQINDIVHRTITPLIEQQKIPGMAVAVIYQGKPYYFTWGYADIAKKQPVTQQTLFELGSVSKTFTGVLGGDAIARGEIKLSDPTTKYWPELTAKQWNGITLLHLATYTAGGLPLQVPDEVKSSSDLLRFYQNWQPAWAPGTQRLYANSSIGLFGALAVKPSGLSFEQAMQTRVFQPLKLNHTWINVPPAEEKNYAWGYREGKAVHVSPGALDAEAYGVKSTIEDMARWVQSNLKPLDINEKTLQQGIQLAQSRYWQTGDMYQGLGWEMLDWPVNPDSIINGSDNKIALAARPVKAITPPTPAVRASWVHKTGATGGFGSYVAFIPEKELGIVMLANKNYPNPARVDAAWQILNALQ
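E. coli AmpC (5.3 nM) in 20 mM phosphate pH 7.0 with 0.01% Triton X-100, preincubated 15 min RT with compound; nitrocefin (2 uL of 800 uM stock) hydrolysis followed by 480 nm absorbance every 20 s over 4 min.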
SmPrx2 inh – inhibitors of Schistosoma mansoni peroxiredoxin 2; Potency, µM; AID 448; 65,000 compounds, 0.07% hits; S. mansoni Prx2 activity coupled to TGR/GSH (TGR is thioredoxin glutathione reductase), NADPH fluorescence loss, qHTS
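qHTS, coupled TGR/Prx2 format; 15 min compound preincubation at RT; reaction started with H2O2 (2.5 mM aliquot); kinetic NADPH fluorescence decrease, ex 365/em 450 nm.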
AmpC inh no det – AmpC beta-lactamase inhibition, detergent-free assay | AID 585 | P00811 | 71,000 compounds, 1.8% hits | Potency, µM (doses to about 28.7 µM) | AmpC nitrocefin hydrolysis, absorbance 480 nm, no detergent
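AmpC, 20 mM phosphate pH 7.0; 15 min cpd preinc, RT; start with nitrocefin (800 uM stock); A480 kinetic read, 20 s intervals, 4 min. No-enzyme wells = negative control.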
A number is an active result; . = inactive; ? = inconclusive; / = no result shown; [ ] = remark or other dose. Only some compounds are listed: those with a hit (about 2.4% of all), similar ones and a draw of the others. Unless noted, calls come from the whole dose curve.

SMILES	Anthrax LT inh	AmpC det inh	SmPrx2 inh	AmpC inh no det
CC(C)CCNC(=O)Cn1c(NCCC(C)C)nc2c1c(=O)n(C)c(=O)n2C	.	.	.	2.5µM[single pt active]
COc1ccccc1-c1nnc2sc(COc3ccc(Cl)cc3Cl)nn12	10µM	.	.	.
O=C(O)Cc1ccc([N+](=O)[O-])cc1[N+](=O)[O-]	.[8 µM]	.[5.75 µM]	.	.[5.75 µM]
CC(=O)Oc1ccc(/C=C\C(=O)C[C@@H]2O[C@@H](Oc3cc(OC(C)=O)c4c(c3)O[C@@H](c3ccc(OC(C)=O)cc3)CC4=O)[C@H](OC(C)=O)[C@H](OC(C)=O)[C@@H]2OC(C)=O)cc1	?	.	.	.
CCNCCC1(CC)C(=O)NC(=O)NC1=O	.[8 µM]	.[5.75 µM]	.	.[5.75 µM]
Cc1cccc(N2CCN(C(=O)c3cc4c(=O)n(C)c5ccccc5c4n3C)CC2)c1C	.	.	.	4µM[single pt active]
CC(C)Cc1cc(C(=O)Nc2sc3c(c2C#N)CCCC3)no1	7.9µM	.	.	4µM[single pt active]
CCOC(=O)C1CCCN(c2c(N3CCC(N4CCCCC4)CC3)c(=O)c2=O)C1 (configuration not stated)	.	.	.	4µM[single pt active]
Nc1ccccc1O.O.O=C(O)[C@H]1[O][Sb][O][C@H]1C(=O)O	?	.[5.75 µM]	0.22	.[5.75 µM]
CN(C)c1ccc(/C=c2\sc3n(c2=O)CCCN=3)cc1	.	.	.	.
O=C1OC(=O)[C@@H]2[C@@H]1[C@@H]1CC[C@H]2O1	?	.	.	.
ClCCCCl	.	.	/	.
CC(=O)c1ccc(NC(=O)c2cc(CC(C)C)on2)cc1	.	.	.	4µM[single pt active]
CCOC(=O)N1CCC(NC(=O)c2ccc(CS(=O)(=O)c3ccccc3C)o2)CC1	.	.	.	4µM[single pt active]
CCCCSc1c(C)c2cc3c(cc2[nH]c1=O)OCO3	/	.	.	16µM[single pt active]
CCOC(=O)Cc1csc(NC(=O)c2c(-c3ccccc3)noc2C)n1	.	.	/	.
COc1ccc(O[C@H]2C=C[C@@H](c3ccccc3)O[C@H]2COC(=O)CC/C(C)=N\O[C@@H](C)c2cc(-c3c(C)cc(C)cc3C)no2)cc1	.[8 µM]	/	/	/
COc1ccc(OC)c(C2CC(=O)N3CN(c4ccccc4)CSC3=C2C#N)c1 (configuration not stated)	.	.	.	.
CC1CCC(NC(=O)C2(C)CCC(=O)N2Cc2cccnc2)CC1 (configuration not stated)	.	.	.	4µM[single pt active]
COc1ccc(N2CSC3=C(C#N)C(c4cccc(OC)c4OC)CC(=O)N3C2)cc1 (configuration not stated)	.	.	.	4µM[single pt active]
Cc1nc2ccc(S(=O)(=O)NC(C(=O)NCc3ccco3)C(C)C)cc2s1 (configuration not stated)	.	.	.	4µM[single pt active]
CNc1nc(-c2cccc(NS(C)(=O)=O)c2)nc2ccccc12	.	.	.	.
CN(C)c1ccc(C(=O)OCC(=O)Nc2ccc(S(N)(=O)=O)cc2)cc1	.	.	.	16µM[single pt active]
CC(C)CNC(=O)c1cccc(NC(=O)c2ccc(NC(=O)c3ccco3)cc2)c1	.	.	.	15.8µM[single pt active]
Cc1nn2c(=O)cc(CSc3nc4ccccc4[nH]3)nc2s1	.	.	.	4µM[single pt active]
SMILES	Anthrax LT inh	AmpC det inh	SmPrx2 inh	AmpC inh no det
Cc1ccc(S(=O)(=O)N[C@H](C(=O)O)C(C)C)cc1	.[8 µM]	.[5.75 µM]	.	.[5.75 µM]
COc1ccccc1CNc1nc(-c2ccc(N(C)C)cc2)nc2ccccc12	?	.	.	.
CCCCCCCCCCCCCCCCCCOC[C@@H](COP(=O)([O-])OCC[N+](C)(C)C)OC	.	.	.	.
Cc1ccc2c(c1)NC(=O)C(CC(=O)NCCCN1CCCCC1)O2 (configuration not stated)	.	.	.	.
O=C(COC(=O)Cc1ccc(S(=O)(=O)N2CCOCC2)s1)NCc1ccccc1	.	.	.	.
COc1cc(NC(=O)c2cc(CC(C)C)on2)c(OC)cc1Cl	?	.	.	4µM[single pt active]
COc1ccc(S(=O)(=O)c2c(N)n(Cc3ccco3)c3nc4ccccc4nc23)cc1	?	.	.	13µM
CC(C)(N)CO[C@H]1C[C@H]2CC[C@@]1(C)C2(C)C	.[8 µM]	.[5.75 µM]	.	.[5.75 µM]
CCOC(=O)C(C(=O)OCC)c1cc(Br)c2noc3c2c1C(=O)c1ccccc1-3	?	.	0.53	.
Brc1ccc(Oc2cc(Br)c(Br)cc2Br)c(Br)c1	0.794µM	.	/	.

Compound activity from PubChem BioAssay.
